# Cav32 inh: Cav3.2 calcium influx blockers – cell-based, Fluo-4 calcium fluorescence, FDSS, MLSMR library, primary screen; Voltage-dependent T-type calcium channel subunit alpha-1H (Homo sapiens), O95180; Cav3.2-expressing cells; stronger effect = lower value; B-score at 10 µM; hit rate 4% among 100,000;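 active means single-dose well whose peak fluorescence ratio is a statistical outlier from its plate by either plate-standardised score or position-corrected B-score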
# Pyk2 oligo antag: antagonists of Pyk2 self-association, primary screen, Q293 cells, FERM NanoBiT luminescence, HTS. Protein-tyrosine kinase 2-beta (Homo sapiens), Q14289. stronger effect = lower value. z-score (the deposit names both 25 µM and 10 µM). hit rate 0.83% among 99,000. AID 1347419, 2020;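 active means Z-score of -3 or lower, scaled per plate to the spread of control and sample wells; inactive means z-score above -3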;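 further: negative z-score means lost luminescence so less FERM oligomerization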
# CD11b adhes inh: inhibitors of CD11b/CD18 adhesion to fibrinogen, primary screen, K562 cells, luminescence. ATPlite luminescence; Mn2+ added to activate the integrin. inhibition, % at 10 µM. hit rate 0.54% among 93,000;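 active means primary inhibition of 50% or more at 10 µM, then 40% or more on retest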
# Target sequence (P05107 whole entry, looked up, other chains not shown): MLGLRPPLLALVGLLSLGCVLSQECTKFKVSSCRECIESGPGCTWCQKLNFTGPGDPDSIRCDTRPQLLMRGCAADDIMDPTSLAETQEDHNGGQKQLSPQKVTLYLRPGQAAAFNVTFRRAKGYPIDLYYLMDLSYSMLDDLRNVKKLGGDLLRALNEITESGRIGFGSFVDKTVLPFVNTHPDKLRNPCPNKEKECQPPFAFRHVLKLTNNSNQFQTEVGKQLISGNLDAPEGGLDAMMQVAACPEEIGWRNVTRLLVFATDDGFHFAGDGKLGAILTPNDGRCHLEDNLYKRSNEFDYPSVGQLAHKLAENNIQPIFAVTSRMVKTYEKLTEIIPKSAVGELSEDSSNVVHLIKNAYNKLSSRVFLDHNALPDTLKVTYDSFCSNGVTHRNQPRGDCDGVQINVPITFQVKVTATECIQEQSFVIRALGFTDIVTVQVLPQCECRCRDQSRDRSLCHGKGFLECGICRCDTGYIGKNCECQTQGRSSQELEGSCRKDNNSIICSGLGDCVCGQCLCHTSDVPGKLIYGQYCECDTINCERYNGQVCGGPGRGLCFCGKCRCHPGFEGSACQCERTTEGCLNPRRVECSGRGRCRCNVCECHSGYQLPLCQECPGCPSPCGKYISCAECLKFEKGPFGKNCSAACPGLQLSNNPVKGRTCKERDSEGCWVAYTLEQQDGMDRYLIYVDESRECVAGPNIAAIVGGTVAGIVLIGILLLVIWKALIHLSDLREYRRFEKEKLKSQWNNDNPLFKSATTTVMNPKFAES
# Mac1 fbg enh: enhancers of CD11b/CD18 adhesion to fibrinogen, primary screen, K562 cells, luminescence. activation, % at 10 µM. hit rate 0.07% among 93,000. ATPlite luminescence. AID 1499, 2009. Integrin beta-2 (Homo sapiens) + Integrin alpha-M (Homo sapiens), P05107+P11215;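 active means 10 µM primary screen giving 50% or more activity, confirmed by 40% or more on retest at that dose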
# Ec RNAP inh: E. coli RNAP inhibitors, biochemical | DNA-directed RNA polymerase subunit beta (Escherichia coli (strain K12)), P0A8V2 | E. coli RNA polymerase, fluorescence transcription assay | inhibition, %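 (tested at 10 µM)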 | hit rate 0.2% among 62,000 | AID 559, 2006; in the data active means inhibition above about 20%;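 further: 0% = enzyme without compound and 100% = no enzyme blank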
# Active calls of the source: *; · = no result shown. Compounds with a hit are over-represented: about 4.2% of the library has one in this group of screens.
SMILES,Cav32 inh,Pyk2 oligo antag,CD11b adhes inh,Mac1 fbg enh,Ec RNAP inh
CC(C)(C)OC(=O)N1CCC2(CC1)Oc1ccc(Cl)cc1C(=O)C21CC(c2ccc(Cl)cc2)=NO1 (configuration not stated),-0.48,·,·,·,·
CC(Oc1ccc(Cl)cc1Cl)C(=O)Nc1ccc(S(=O)(=O)Nc2cnc3ccccc3n2)cc1 (configuration not stated),-2.3,·,78*,6,·
Cc1ccccc1CN(c1ccc(C(=O)Nc2ccccc2C(=O)NCc2ccco2)cc1)S(C)(=O)=O,-2,-3.6*,16,-3,·
Cc1cc(C)n(C(=O)CN2C(=O)CCC2=O)n1,-0.032,-0.1,1,-1,5
CCCOc1ccccc1NC(=O)c1c(-c2ccccc2)noc1C,-4.8*,·,-18,2,5
Cc1nn(-c2ccccc2)c(C)c1/C=N\NS(=O)(=O)c1ccc(Cl)cc1,-3.5,0.72,5,0,·
CCOC(=O)c1sc(NC(=O)c2cccnc2)c(C#N)c1C,-2.5,0.57,63*,-9,·
COc1ccc(N2C(=O)CSC23C(=O)N2c4c(cccc43)C(C)=CC2(C)C)cc1 (configuration not stated),-2,-1.3,4,-4,·
O=C(O)CSC1CC(=O)N(c2ccc(Cl)cc2)C1=O (configuration not stated),0.25,1.2,-8,-3,6
O=C(CSc1nnc(Cc2cccs2)n1-c1ccc(Cl)cc1)NCc1ccc2c(c1)OCO2,-8.5*,-0.59,-21,3,·
Cc1ccc(S(=O)(=O)c2c(C)cc(C)nc2Oc2cccc(C(F)(F)F)c2)cc1,-6.3*,-0.1,·,·,·
CCOC(=O)c1cccc(NC(=O)CS(=O)(=O)Cc2nc(-c3cccc(OC)c3)oc2C)c1,-5.2*,1,16,11,6
O=C(Nc1ccccc1N1CCN(C(=O)c2ccc(Cl)cc2)CC1)c1ccc2c(c1)OCO2,-1.4,-3.2*,-19,84,11
O=C(O)c1cc2c([nH]c1=O)CCCC2,-0.38,-0.66,-28,5,5
Cc1cc(C)n(C(=O)C23CC4CC(CC(C4)C2)C3)n1,-5.6*,·,-3,7,7
COc1ccc(NC(=O)CN(C)C2CCCCC2)c([N+](=O)[O-])c1,·,·,5,-3,·
COc1ccc(C(=O)/C(=C\c2ccco2)N2C=CC=CC2=C(C#N)C#N)cc1,-6.8*,-0.41,·,·,·
Cc1cc(C(=O)CSc2nnc(-c3ccccc3F)o2)c(C)n1Cc1cccs1,-4.9*,-0.11,45,-2,1
CC(C)(C)C(=O)COC(=O)CNC(=O)c1ccc(Oc2ccccc2)cc1,-3.7*,0.15,-8,1,·
Cc1ccc(N2C(=O)N(CC(=O)C(C)(C)C)c3ccccc3S2(=O)=O)cc1,-2.6,·,·,·,·
Cc1nc2ccccn2c1C(=O)NCc1ccc2c(c1)OCO2,0.32,0.93,-3,4,10
CCCN(CC1CC1)C(=O)CSc1ncnc2sc(C)c(C)c12,-5.2*,-0.71,3,1,·
N#Cc1c(N)c(C#N)c(-c2ccc3c(c2)OCO3)c2c1CCCC2,-0.11,-2.6,-4,2,-6
CCN(CC(=O)Nc1cccc(OC)c1)C(=O)c1ccc(C)s1,0.98,-0.76,5,4,·
Cc1nnc(N/N=C/c2cc([N+](=O)[O-])c(N3CCC(C)CC3)cc2N2CCC(C)CC2)n1N,-6.7*,-1.4,25,1,·
SMILES,Cav32 inh,Pyk2 oligo antag,CD11b adhes inh,Mac1 fbg enh,Ec RNAP inh
CC12CC(NC(=O)N1c1ccc(C(=O)N3CCN(c4ccc(F)cc4)CC3)cc1)c1ccccc1O2 (configuration not stated),-5.3*,1.7,-10,-6,2
COc1ccc(-c2nc(N)ncc2Oc2ccccc2Br)c(O)c1,·,-2.7,4,-1,6
CCOc1ccc(-c2nnc(-c3ccccc3)o2)cc1,-2.9*,0.35,·,·,·
COC(C[C@@H]1O[C@H]1[C@H](O)[C@@H](C)OCc1ccccc1)OC,-0.026,·,·,·,·
Cc1ccc(OCc2nnc(SCC(=O)c3ccccc3)n2-c2ccccc2)cc1,-4.4*,-1.3,·,·,·
C#CCN(C#N)c1nc(NCC)nc(NC(C)C)n1,1,-0.16,-41,7,1
CCOP(=O)(OCC)C(O)c1cc(OC)c(OC)c(OC)c1 (configuration not stated),·,·,-8,0,·
CC(C)C[C@H](NC(=O)OC(C)(C)C)c1nnc(SCc2cccc(F)c2)o1,-3.4*,-0.87,-5,20,-2
N=c1ncn(Cc2ccccc2)c2nc(SCCOc3ccccc3)[nH]c12,·,·,-2,8,·
COc1ccc(C(=O)NC(=S)NCC2CCCO2)cc1 (configuration not stated),·,-0.13,·,·,·
COc1ccc(-c2nnc(SCC(=O)NC3CCCc4ccccc43)n2N)cc1 (configuration not stated),·,·,-3,1,·
O=C(NCCn1cc(SCc2ccc(F)cc2)c2ccccc21)c1c(F)cccc1F,-0.013,·,·,·,·
CN1C(=O)/C(=C/c2ccccc2OCc2cccc(F)c2)NC1=S,0.11,0.44,2,1,·
Cn1c(CC(=O)Nc2ccccc2C(F)(F)F)c(Sc2ccccc2)c2ccccc21,·,-0.53,-15,1,·
COc1ccc(-c2oc(NC(=O)CSc3ncn[nH]3)c(C#N)c2-c2ccc(OC)cc2)cc1,-0.15,-4*,0,-4,·
CC(Sc1nc(NCc2ccccc2)nc(N(C)C)n1)C(=O)Nc1ccccc1 (configuration not stated),-3.4*,-1.8,5,2,·
O=C(COC(=O)COc1ccccc1)NC1CCCc2ccccc21 (configuration not stated),·,·,-2,6,·
CC(C)NC(=O)c1onc(CSc2cccc(F)c2)c1C(=O)O,0.89,·,·,·,·
C/C(CC(=O)Nc1cccc(Cl)c1)=N\NC(=O)Cc1ccc(Cl)cc1,-9.1*,2.3,16,-3,·
Cn1cccc1-c1nc2ccc(NC(=O)c3ccccc3)cc2[nH]1,-3,-0.54,10,0,3
Cc1ccc(-n2nc3c(c2NC(=O)c2cccs2)CSC3)cc1,-6.3*,-0.51,-12,12,6
COc1cc(C)c(C(=O)Oc2cc(C)c(C(=O)O)c(O)c2)c(O)c1,-4.8*,·,·,·,·
NC(=O)[C@H](Cc1cc2ccccc2s1)NC(=O)[C@@H]1CC2(CC(c3cccc(NC(=O)[C@@H]4CCC(=O)N4)c3)=NO2)CN1C(=O)/C=C/Sc1ccccc1 (some centres not stated),0.071,·,·,·,·
Cc1ccc(C(=O)C[n+]2cc(-c3ccc(C)cc3)n3c2CCCCC3)cc1,·,-0.93,54*,-6,·
COC(=O)CSc1nnc(-c2ccncc2)o1,-0.41,0.15,20,0,10
O=C(C(Cc1ccccc1)n1cccc1)N1CCN(c2ncccn2)CC1 (configuration not stated),-0.71,·,6,-11,6
Cc1ccccc1Nc1nnc(SCC(=O)NC(=O)NCc2ccco2)s1,·,-0.55,5,76,-6
O=C(CSc1ncn(-c2ccccc2)n1)Nc1ccc(Br)cn1,-5.4*,0.25,2,-2,2
CC(C)c1ccc(NC(=O)C(c2ccc3c(c2)OCO3)N2CCC3(CC2)OCCO3)cc1 (configuration not stated),-7.5*,-2,2,-4,0

# Bioassay records deposited in PubChem BioAssay by several laboratories.
